Here are results for 48 compounds from the supplement of paper PMC10600219.

Structures can show the parent of a compound that is named as a salt. In all, about 2,800 compounds were measured (“cell viability relative to vehicle”: median about 1.1, lowest 2% from about 0.19 on). This excerpt belongs to a sample that is enriched for the lowest values.

The test has as its system NCI-H2228 parental. Briefly: cell viability relative to vehicle (fraction of vehicle); NCI-H2228 is an ALK-positive lung cancer line and DTP means drug-tolerant persister; higher = less growth inhibition. Particulars: 100 nM; treatment time 6 days. An outline of the steps:
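Drug-tolerant persister NCI-H2228 cells, produced by 13 days in 1000 nM of a targeted drug, and their parental counterparts were seeded into 384-well plates and, the following day, given the 3114-agent TargetMol anti-cancer compound library at 100 nM or DMSO vehicle. After 6 days, the CellTiter-Glo 3D Cell Viability Assay was used to read ATP. Each entry reports viability compared with vehicle-treated cells.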
As to `Cn1cc(CNCC2CCN(c3ncc(C(=O)NO)cn3)CC2)c2ccccc21` [Quisinostat], the cell viability was determined as 0.159.

In the case of `Cn1cc(C[C@@H](N)C(=O)O)c2ccccc21` [Indoximod], the cell viability is 1.11.

Take `CN1CCc2c(c3ccccc3n2Cc2ccc(C(=O)NO)cc2)C1` [Tubastatin A HCl]: the cell viability stood at 1.02.

With `CCCN1CCN(c2ccc(C(=O)NC3(C(=O)NCC#N)CCCCC3)cc2)CC1` [Balicatib], the cell viability is 1.07.

Consider `CC(C)=CCC[C@](C)(O)[C@H]1CC[C@]2(C)[C@@H]1[C@H](O)C[C@@H]1[C@@]3(C)CC[C@H](O)C(C)(C)[C@@H]3[C@@H](O[C@@H]3O[C@H](CO)[C@@H](O)[C@H](O)[C@H]3O[C@@H]3O[C@@H](C)[C@H](O)[C@@H](O)[C@H]3O)C[C@]12C` [Ginsenoside Rg2], for which the cell viability is 1.15.

As for `CCCCCCCCOC(=O)c1cc(O)c(O)c(O)c1` [Octyl gallate], the cell viability amounted to 1.03.

Consider `CC[C@@](C)(Nc1ccnc(-c2c[nH]c3ncccc23)n1)C(=O)NCC(F)(F)F` [Decernotinib], for which the cell viability was determined as 1.12.

For the compound `O=C(Nc1cccc(Cl)c1)Nc1ncc(CCNc2ncnc3ccsc23)s1` [SNS-314 Mesylate], the cell viability stood at 0.126.

With `COc1cc2ncnc(Nc3cccc(Cl)c3)c2cc1OC`, the cell viability was found to be 0.877.

Regarding `COc1cc(/C=C/C(=O)OC[C@H]2O[C@H](O[C@]3(CO)O[C@H](CO)[C@@H](O)[C@@H]3OC(=O)/C=C/c3cc(OC)c(O)c(OC)c3)[C@H](O)[C@@H](O)[C@@H]2O)cc(OC)c1O` [3,6'-Disinapoyl sucrose], the cell viability came out at 0.963.

Consider `Fc1ccc(-n2cc(CCCCN3CCC4(CC3)OCc3ccccc34)c3ccccc32)cc1` [Siramesine hydrochloride], for which the cell viability was determined as 1.13.

Consider `COc1ccc(-c2cc3c(C)nc(N)nc3n([C@H]3CC[C@H](OCCO)CC3)c2=O)cn1`, for which the cell viability is 0.485.

Consider `COc1cccc(-c2cc(F)ccc2[C@H]2Cc3nc(N)nc(C)c3C(=O)N2)n1`, for which the cell viability is 0.171.

With `Oc1ccc(-c2cc(=S)ss2)cc1` [Desmethylanethol trithione], the cell viability amounted to 1.03.

On to `Cc1cc(C#N)c(N)s1` [2-Amino-5-methyl-3-thiophenecarbonitrile], for which the cell viability amounted to 0.811.

On to `COCCNc1cc(NC(=O)N2CCCc3cc(CN4CCN(C)CC4=O)c(C=O)nc32)ncc1C#N` [Roblitinib], for which the cell viability was 1.13.

For the compound `COc1ccc2[nH]c(C(=O)c3ccccc3)cc2c1`, the cell viability turned out to be 0.197.

With `O=C(CCCCCCNC(=O)c1cnc(N(c2ccccc2)c2ccccc2Cl)nc1)NO` [Citarinostat], the cell viability worked out at 1.03.

For `CC(C)c1cc(-c2n[nH]c(=O)n2-c2ccc3c(ccn3C)c2)c(O)cc1O` [Ganetespib], the cell viability stood at 0.118.

As for `CCc1c2c(nc3ccc(OC(=O)N4CCC(N5CCCCC5)CC4)cc13)-c1cc3c(c(=O)n1C2)COC(=O)[C@]3(O)CC` [Irinotecan], the cell viability stood at 0.939.

`CC[C@@]1(O)C(=O)OCc2c1cc1n(c2=O)Cc2cc3c(CN(C)C)c(O)ccc3nc2-1` [Topotecan hydrochloride]: the cell viability worked out at 0.0837.

As for `CC[C@@]1(O)C(=O)OCc2c1cc1n(c2=O)Cc2cc3cc(O)ccc3nc2-1` [10-Hydroxycamptothecin], the cell viability is 0.0838.

Take `CC[C@@]1(O)C(=O)OCc2c1cc1n(c2=O)Cc2cc3cc(O)ccc3nc2-1` [Hydroxy Camptothecine]: the cell viability is 0.0691.

Turning to `CCc1c2c(nc3ccc(O)cc13)-c1cc3c(c(=O)n1C2)COC(=O)[C@]3(O)CC`, the cell viability was determined as 0.0693.

In the case of `CCc1c2c(nc3ccc(OC(=O)N4CCC(N5CCCCC5)CC4)cc13)-c1cc3c(c(=O)n1C2)COC(=O)[C@]3(O)CC` [Irinotecan hydrochloride trihydrate], the cell viability came to 1.11.

Take `CC(C)C(C(=O)O)N1C(=O)C(=Cc2ccc(Br)cc2)SC1=S` (stereo not drawn): the cell viability amounted to 1.04.

Turning to `COc1ccc(-c2oc3cc(O)cc(O)c3c(=O)c2O)cc1` [kaempferide], the cell viability was found to be 1.13.

`OC[C@H]1O[C@@H](Oc2cc(O)cc(/C=C/c3ccc(O[C@@H]4O[C@H](CO)[C@@H](O)[C@H](O)[C@H]4O)cc3O)c2)[C@H](O)[C@@H](O)[C@@H]1O` [Mulberroside A]: the cell viability came to 1.07.

Turning to `N[C@@H](CO)C(=O)O` [serine], the cell viability turned out to be 1.06.

For the compound `COc1ccc(C(=C2C(=O)Nc3ccccc32)c2ccc(OC)cc2)cc1`, the cell viability stood at 1.05.

On to `CN(C)C(=S)NN=C(c1ccccn1)c1ccccn1`, for which the cell viability came to 0.212.

For `C/C(=N\NC(=S)N1CCC1)c1ccccn1`, the cell viability worked out at 0.136.

As for `S=C(N/N=C1/CCCc2cccnc21)N1CCN(c2ccccn2)CC1`, the cell viability came out at 1.09.

Consider `COc1cc(OC)cc(C(=O)Nc2ccc(Cl)c(-c3nc4ccc(N(C)C)cc4[nH]3)c2)c1` [HhAntag], for which the cell viability was determined as 1.03.

`NC(=O)c1ccc(OCCCN2CC3CCCC3C2)cc1` (stereo not drawn): the cell viability turned out to be 1.17.

As for `COc1c(Nc2ncc(Cl)c(N[C@H]3[C@@H](C(N)=O)[C@@H]4C=C[C@H]3C4)n2)ccc2c1CC[C@@H](N1CCOCC1)CC2`, the cell viability came out at 0.799.

On to `Cc1[nH]c2ccccc2c1CCNCc1ccc(/C=C/C(=O)NO)cc1` [Panobinostat], for which the cell viability is 0.094.

Regarding `CN(C)Cc1ccc(S(=O)(=O)n2ccc(/C=C/C(=O)NO)c2)cc1` [Resminostat hydrochloride], the cell viability is 1.02.

As to `Cc1[nH]c2ccccc2c1CCNC(=O)c1cccs1`, the cell viability was determined as 1.06.

Consider `CC(C)c1cc2c(c(O)c1O)[C@@]13CCCC(C)(C)[C@@H]1C[C@@H]2OC3=O` [Carnosol], for which the cell viability came out at 1.04.

In the case of `O=C1C=C2C=C[C@@H](O)[C@H](O)[C@H]2O1` [griffonilide], the cell viability was found to be 1.11.

With `N=C(NCCCCCCNC(=N)NC(=N)Nc1ccc(Cl)cc1)NC(=N)Nc1ccc(Cl)cc1` [Chlorhexidine hydrochloride], the cell viability is 0.965.

Take `N=C(NCCCCCCNC(=N)NC(=N)Nc1ccc(Cl)cc1)NC(=N)Nc1ccc(Cl)cc1` [Chlorhexidine]: the cell viability stood at 1.08.

For `N#CN=C(NCCCCCCOc1ccc(Cl)cc1)Nc1ccncc1`, the cell viability turned out to be 0.0557.

In the case of `CN1CCN(C(=O)C2C(C(=O)O)[C@H]3CC[C@@H]2O3)CC1` (stereo partly drawn), the cell viability was determined as 0.955.

For the compound `O=C1CSc2ccccc2N1Cc1cccc(C(F)(F)F)c1`, the cell viability came out at 1.04.

As for `OC[C@@H](O)[C@@H](O)[C@@H](O)[C@@H](O)CO` [Allitol], the cell viability was 1.13.

With `Cn1cc(-c2nc(N[C@@H]3CCCC[C@@H]3N)c(F)c3c2C(=O)NC3)cn1` [TAK-659 hydrochloride], the cell viability was 1.01.
